Structures are written as SMILES. Screen size: about 360,000 compounds; about 3,900 (1.1%) were called active. This is one part of a sample in which actives are shown more often than they occur. Values without a mark were called inactive.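 Rule for the calls: active = mean replicate inhibition score of at least 50 and every replicate individually at or above 50; inconclusive = only one of the two criteria met; inactive = mean below 50 and not all replicates reaching 50.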

This assay is described as follows: blockers of JRFL envelope-mediated fusion – HeLa-JRFL effector, CEM21 target cells, luciferase, primary screen (AID 651610).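 Note: 0% = plate neutral controls and 100% = maraviroc near 300 nM.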 The following applies: HeLa-JRFL Env/CEM21 cell fusion, active compounds read high; at 16.7 µM unless noted.
As for `CN1CCN(C(=O)C[C@H]2C[C@@H]3c4cc(NC(=O)Nc5ccc(C(F)(F)F)cc5)ccc4O[C@@H]3[C@H](CO)O2)CC1`, the inhibition (usually the drop in the measured response relative to a control, in per cent) was 7.48%.
The result for `C[C@@H]1CN([C@@H](C)CO)C(=O)c2cc(NC(=O)C3CCCCC3)ccc2O[C@@H](C)CCCCO[C@H]1CN(C)C(=O)CCC(F)(F)F` reads 7.33%; that for `C[C@H](CO)N1C[C@H](C)[C@H](CN(C)Cc2cccnc2)Oc2ncc(C3=CCCC3)cc2C1=O`, 0.845%.
With `C[C@@H]1CN([C@H](C)CO)C(=O)Cc2cc(NC(=O)Cc3ccccc3)ccc2O[C@H]1CN(C)S(=O)(=O)c1cccs1`, the inhibition is 25.8%.
Regarding `Clc1ccc(C2CC(c3cccs3)n3ncnc3N2)cc1Cl` (stereo not given), the inhibition is 91.8% [at 12.3 µM] (active).
Consider `COc1cc(CNC2CCCCC2)c(Br)cc1OC1CCCC1`, for which the inhibition is -65.6% [at 12.3 µM].
On to `C[C@@H]1CCCCO[C@H](CN(C)Cc2ccc(Cl)c(Cl)c2)[C@H](C)CN([C@@H](C)CO)C(=O)c2cc(NC(=O)CCC(F)(F)F)ccc2O1`, for which the inhibition is -44.8%.
The result for `C[C@@H]1CCCCO[C@@H](CN(C)Cc2ccncc2)[C@H](C)CN([C@H](C)CO)C(=O)c2cc(NC(=O)CCC(F)(F)F)ccc2O1` reads -12.7%.
In the case of `OCCCNc1nccc(-c2cc(Nc3cccc(Cl)c3)ncn2)n1`, the inhibition was 95.7% [at 12.3 µM] (active).
`COc1ccc(NC(=O)Nc2ccc3c(c2)C(=O)N([C@H](C)CO)C[C@H](C)[C@@H](CN(C)Cc2ccc(C(=O)O)cc2)OCCCC[C@H](C)O3)cc1`: the inhibition is -1.91%.
Turning to `[N-]=[N+]=Nc1ccccc1C[C@@]1(C(=O)NCc2ccccc2)N=C(c2ccc(OCCCO)cc2)O[C@@H]1c1ccccc1`, the inhibition is 42.5%.
The result for `CCOC1=C2[C@@H](CN(S(=O)(=O)c3ccc(C)cc3)[C@H]2c2ccccc2F)[C@H]2C(=O)N(Cc3ccccc3)C(=O)[C@H]2C1` reads 12.3% [at 12.3 µM]; that for `CN(C(=O)CN1C(=O)/C(=C/c2ccc(Cl)cc2)SC1=S)C1CCS(=O)(=O)C1` (stereo not given), 55.1% [at 12.3 µM] (active); that for `C[C@@H]1CCCCO[C@H](CN(C)C)[C@H](C)CN([C@@H](C)CO)C(=O)c2cc(NS(=O)(=O)c3ccccc3)ccc2O1`, 19.2%.
The result for `CC(C)c1cn(CC[C@@H]2CC[C@@H](NC(=O)C3CC3)[C@H](CO)O2)nn1` reads 7.45%; that for `COc1ccc(S(=O)(=O)Nc2ccc3c(c2)C(=O)N([C@H](C)CO)C[C@@H](C)[C@@H](CN(C)CC2CCCCC2)OCCCC[C@@H](C)O3)cc1`, -26.3%.
The figure for `C=CCn1c(C)cc(C2=NNC(=NCC)SC2)c1C` is 68.8% [at 12.3 µM] (active).
As for `C[C@@H]1CN([C@H](C)CO)C(=O)c2cc(C#CC3CCCC3)cnc2O[C@@H]1CN(C)C(=O)C1CCC1`, the inhibition was -5.58%.
The figure for `COCC(=O)N(C)C[C@H]1Oc2ncc(-c3ccc(C)cc3)cc2C(=O)N([C@@H](C)CO)C[C@@H]1C` is -0.608%; for `CCCNC(=O)Nc1ccc2c(c1)C(=O)N(C)C[C@H](OC)[C@@H](C)CN(C)[C@@H](C)CO2` it is 18.7%; for `CCOc1cc(/C=N/NC(=O)OC)ccc1OCCSc1ccc(Cl)cc1` it is 4.12% [at 12.3 µM].
Regarding `O=C(COc1cc(Cl)c(Cl)cc1Cl)NCCc1ccccn1`, the inhibition was -1.39% [at 12.3 µM].
Take `C[C@@H]1CCCCO[C@@H](CN(C)Cc2ccncc2)[C@@H](C)CN([C@@H](C)CO)C(=O)c2cc(NC(=O)Nc3ccc(F)cc3)ccc2O1`: the inhibition was -4.96%.
The figure for `CN1CCN(C(=O)C[C@H]2CC[C@@H](NC(=O)c3ccc4c(c3)OCO4)[C@H](CO)O2)CC1` is -2.25%.
The figure for `COc1ccc(NC(=O)Nc2ccc3c(c2)CC(=O)N([C@H](C)CO)C[C@H](C)[C@H](CN(C)S(=O)(=O)c2ccccc2)O3)cc1` is 59.1% (active); for `C[C@@H]1CCCCO[C@@H](CN(C)C(=O)Nc2ccccc2)[C@@H](C)CN([C@@H](C)CO)C(=O)c2cc(N(C)C)ccc2O1` it is -2.93%; for `CC(C)NC(=O)Nc1ccc2c(c1)CC(=O)N([C@H](C)CO)C[C@@H](C)[C@H](CN(C)S(=O)(=O)c1ccccc1)O2` it is 2.93%.
With `O=C(Cc1ncc(C(F)(F)F)cc1Cl)Nc1cccc(Br)c1`, the inhibition was -3.53% [at 12.3 µM].
The figure for `CC1=C(C(=O)N(C(C)C)C(C)C)CC(CC(=O)NCC2CCCCC2)C(=O)N1Cc1ccccc1` (stereo not given) is 61.4% [at 12.3 µM] (active).
The figure for `C[C@@H]1CN([C@H](C)CO)S(=O)(=O)c2ccc(Br)cc2O[C@@H]1CN(C)Cc1cncnc1` is -25.8%; for `CCCN1C(=O)c2[nH]nc(-c3ccccc3)c2C1c1ccccc1` (stereo not given) it is -22.9% [at 12.3 µM].
The figure for `COc1ccc(CC(N)c2csc(NC(=O)Cc3ccccc3)n2)cc1` (stereo not given) is -13.2% [at 12.3 µM]; for `Cc1cc(S(=O)(=O)Nc2ccc(C(=O)NCC(c3ccco3)N3CCCC3)cc2)ccc1F` (stereo not given) it is 57.1% [at 12.3 µM] (active); for `C[C@@H]1CCCCO[C@@H](CN(C)Cc2ccncc2)[C@H](C)CN([C@H](C)CO)C(=O)c2cc(NC(=O)NC3CCCCC3)ccc2O1` it is 10.4%.
As to `CCCN(C)C[C@H]1OCCCC[C@@H](C)Oc2ccc(N(C)C)cc2C(=O)N([C@H](C)CO)C[C@@H]1C`, the inhibition was 0.797%.
The result for `Cc1noc(C)c1S(=O)(=O)Nc1ccc2c(c1)CC(=O)N([C@H](C)CO)C[C@H](C)[C@H](CN(C)S(=O)(=O)c1cn(C)cn1)O2` reads -15.2%.
Regarding `CCCCNc1nc2c(c(=O)n(C)c(=O)n2C)n1Cc1cccc(OC)c1`, the inhibition is 88.5% [at 12.3 µM] (active).
The figure for `O=S(=O)(NCc1ccccc1)c1ccc(S(=O)(=O)N2CCCC2)cc1` is -8.09% [at 12.3 µM]; for `Nc1nc2n(n1)C(c1ccco1)CC(c1ccc(Cl)c(Cl)c1)N2` (stereo not given) it is -24.3% [at 12.3 µM].
The figure for `COc1ccc(Cl)cc1NC(=O)CN(C)C(=O)CCCc1c[nH]c2ccccc12` is 75.6% [at 12.3 µM] (active).
The result for `CN(c1ccccc1)S(=O)(=O)c1ccc(C(=O)NCCc2ccccc2)cc1` reads -11.1% [at 12.3 µM]; that for `CCCN(C)C[C@@H]1Oc2cc(-c3cccc(C#N)c3)ccc2S(=O)(=O)N([C@@H](C)CO)C[C@@H]1C`, 1.91%; that for `CO[C@H]1CN(C)C(=O)c2ccc(NC(C)=O)cc2OC[C@@H](C)N(C(=O)c2ccccn2)C[C@@H]1C`, 4.28%.
On to `Cc1ccc(S(=O)(=O)N(C)C[C@@H]2Oc3ccc(NC(=O)Cc4ccccc4)cc3CC(=O)N([C@H](C)CO)C[C@H]2C)cc1`, for which the inhibition was 14.2%.
The figure for `CC1CCCCN1S(=O)(=O)c1ccc(S(=O)(=O)N(CC(=O)Nc2ccccc2)Cc2cccs2)cc1` (stereo not given) is 20% [at 12.3 µM].
With `COc1ccc(S(=O)(=O)N(C)C[C@@H]2Oc3ccc(NC(=O)Nc4c(C)noc4C)cc3C(=O)N([C@H](C)CO)C[C@@H]2C)cc1`, the inhibition is -131% [at 12.3 µM].
For the molecule `O=C1NC(c2ccccc2)Oc2ccccc21` (stereo not given), the inhibition was -8.85% [at 12.3 µM].
The result for `CN(C)c1ccnc(Nc2ccc(F)cc2)c1C#N` reads 2.55% [at 12.3 µM].
Take `O=C(CN1CCOCC1)NCC[C@H]1CC[C@@H](NC(=O)Nc2ccc(Cl)cc2)[C@@H](CO)O1`: the inhibition is 2.67%.
The result for `C[C@H]1CCCCO[C@H](CN(C)C(=O)Nc2ccc3c(c2)OCO3)[C@@H](C)CN([C@@H](C)CO)C(=O)c2cc(NC(=O)Nc3ccccc3)ccc2O1` reads -15.3%; that for `O=C(C[C@@H]1C[C@H]2c3cc(NC(=O)Nc4ccccc4)ccc3O[C@H]2[C@@H](CO)O1)NC1CCCCC1`, 6.41%; that for `COc1ccc2c3c([nH]c2c1)[C@@H](CO)N(C(=O)Nc1cccc(F)c1)CC31CCN(S(=O)(=O)c2ccccc2)CC1`, 80.9% (active).
The result for `C[C@H](CO)N1C[C@H](C)[C@@H](CN(C)S(=O)(=O)c2ccccc2)Oc2ccc(NC(=O)Nc3ccc(F)cc3)cc2CC1=O` reads -10.6%; that for `C[C@H](CO)N1C[C@H](C)[C@@H](CN(C)C(=O)Nc2cccc3ccccc23)OCCCC[C@H](C)Oc2ccc(N(C)C)cc2C1=O`, 67.4% (active).
The result for `COc1ccccc1-c1cn(CC[C@H]2CC[C@H](NC(=O)Cc3ccccn3)[C@H](CO)O2)nn1` reads 1.37%; that for `COc1ccc2c3c(n(C)c2c1)[C@@H](CO)N(C(C)=O)CC31CCN(C(=O)C2CC2)CC1`, 3.46%.
Turning to `COc1ccc([Si](C)(C)[C@@H]2[C@@H](CCO)O[C@]3(C(=O)N(Cc4cccc(N5CCCCC5=O)c4)c4ccccc43)[C@H]2C)cc1`, the inhibition was -10.1%.
The figure for `O=C(COc1ccccc1[N+](=O)[O-])N/N=C/c1ccc[nH]1` is -18.2% [at 12.3 µM]; for `CCCC(=O)Nc1ccc(C(=O)N/N=C/c2ccc[nH]2)cc1` it is 66.2% [at 12.3 µM] (active); for `CCOC(=O)c1c(NC(=O)CSc2cn(CC)c3ccccc23)sc2c1CCC2` it is 40.8% [at 12.3 µM].

(Values after PubChem BioAssay AID651610 (Broad Institute, 2012).)
